Data taken from PubChem BioAssay (NCATS).
Where “and” joins values, the source holds several entries; their conditions need not be identical. Equal values may be shown once. Records with an inconclusive call do not appear. Entries that show only a call come without a potency. Calls of active or inactive are those of the source. Calls follow the shape of the dose curve; as a rule, active = well fitted cell-killing curve with a large enough effect; inconclusive = small, poorly fitted or top-dose-only effect; inactive = no such curve, though single readings can be large or run the other way.

Assay: qHTS of pediatric cancer cell lines to identify multiple opportunities for drug repurposing: Primary screen for NB-EBc1 cells (AID 1347095)
Settings: NB-EBc1 neuroblastoma viability, CellTiter-Glo luminescence, 48 h; series mostly up to 46 µM
Description: Drug repurposing or repositioning has been offered as a strategy for drug development in oncology programs. This approach has special potential for childhood cancers and other rare or orphan diseases, where the expected return on new drug development has been a disincentive to pharmaceuticals. […] In this project we exploit the poly-pharmacology of drugs to discover new indications via phenotypic screening of a panel of 19 well-characterized cell lines derived from solid tumors seen in children and adolescents. The goal is to identify approved drugs with previously unrecognized anticancer properties that has the potential to reveal new mechanisms and biological processes involved in carcinogenesis or drug resistance. We employed a titration-based paradigm (quantitative high-throughput screening or qHTS), where all compounds were tested at multiple concentrations for their effect on cell viability. Concentration-response curves (CRCs) were derived directly from the primary screen, and both potency and efficacy values were used to identify compounds with robust bioactivity profiles. We screened the NIH Chemical Genomics Center (NCGC) Pharmaceutical Collection (NPC) and Mechanism Interrogation Plate (MIPE) small molecule collections of approved and investigational compounds against these cell lines; and measured metabolically active cells after 48 hours of compound treatment as a proxy for cell viability. […] Assay Submitter: Nathalia J. Martinez, National Center for Advancing Translational Sciences, National Institutes of Health, Rockville, MD, USA; email: natalia.martinez@nih.gov Shen, M et al. Quantitative high-throughput phenotypic screening of pediatric cancer cell lines identifies multiple opportunities for drug repurposing. Oncotarget 2017 Dec 19;9(4):4758-4772. PMID 29435139.
The cells were obtained from University of North Carolina (UNC), Pediatric Preclinical Testing Program (PPT), and Coriell Institute (CI). qHTS cell viability assay: Cells were assayed in growth media at a density of 500-1,000 cells/well. Five microliters of cells were dispensed into 1,536-well, white, solid-bottom, TC-treated plates (Greiner Bio One) using a multidrop dispenser and incubated at 37 degrees C, 5% CO2, under a humidified atmosphere for 5 hours. Twenty-three nanoliters of compounds and controls (neutral control DMSO or positive control bortezomib at final concentration of 2.3 µM) were subsequently transferred by Kalypsys pintool. For primary screens, the MIPE collection was tested at 11-point dilutions (final concentrations range from 0.78 nM to 46 µM) and the NPC collection at 8-point dilutions (final concentrations range from 0.59 nM to 46 µM). Compounds tested in follow-up screens were assayed at 11-point dilutions. Cells were incubated for 48 hours, followed by addition of 3 µL of CellTiter-Glo (Promega). After a 15 min incubation at room temperature, samples were analyzed for luminescence intensity using a ViewLux High-throughput CCD imager equipped with clear filters.
Potency is read from the fitted curve at half-maximal effect.

| Structure (SMILES) | Potency |
| --- | --- |
| Cn1c(=O)c2[nH]cnc2n(C)c1=O | inactive |
| COc1ccc2[nH]cc(CCNC(C)=O)c2c1 | inactive |
| COc1ccccc1OCC(O)CN1CCN(CC(=O)Nc2c(C)cccc2C)CC1 (stereo not given) | inactive |
| Cc1cn([C@H]2C[C@H](N=[N+]=[N-])[C@@H](CO)O2)c(=O)[nH]c1=O | inactive |
| COc1ccccc1N1CCN(CC(O)COc2cccc3ccccc23)CC1 (stereo not given) | inactive |
| NC(=O)OCC(COC(N)=O)c1ccccc1 | inactive |
| COc1ccccc1OCCNCC(O)COc1cccc2[nH]c3ccccc3c12 (stereo not given) | inactive |
| CN(C)CCOC(c1ccccc1)c1ccccc1 | inactive |
| COc1ccc(C2CNC(=O)C2)cc1OC1CCCC1 (stereo not given) | inactive |
| O=C(c1ccc(OCCN2CCCCC2)cc1)c1c(-c2ccc(O)cc2)sc2cc(O)ccc12 | 20.9 µM (active) |
| COC(=O)Nc1nc2ccc(C(=O)c3cccs3)cc2[nH]1 | 1 nM (active) and 84.1 nM (active) |
| C[C@](N)(Cc1ccc(O)c(O)c1)C(=O)O | inactive |
| CCCCc1oc2ccccc2c1C(=O)c1cc(I)c(OCCN(CC)CC)c(I)c1 | 8.33 µM (active) |
| CCC1(C)CC(=O)NC1=O (stereo not given) | inactive |
| COc1cc2nc(N3CCN(C(=O)C4COc5ccccc5O4)CC3)nc(N)c2cc1OC (stereo not given) | inactive |
| CN(CCOc1ccc(NS(C)(=O)=O)cc1)CCc1ccc(NS(C)(=O)=O)cc1 | inactive |
| CN(C)CCCN1c2ccccc2CCc2ccc(Cl)cc21 | inactive |
| CS(=O)(=O)CCNCc1ccc(-c2ccc3ncnc(Nc4ccc(OCc5cccc(F)c5)c(Cl)c4)c3c2)o1 | 3.72 µM (active) |
| CCCNCC(O)COc1ccccc1C(=O)CCc1ccccc1 (stereo not given) | inactive |
| COc1nc(C)nc(Cl)c1NC1=NCCN1 | inactive |

| Structure (SMILES) | Potency |
| --- | --- |
| CC1COc2c(N3CCN(C)CC3)c(F)cc3c(=O)c(C(=O)O)cn1c23 (stereo not given) | inactive |
| CC(C(=O)O)c1cccc(C(=O)c2ccccc2)c1 (stereo not given) | inactive |
| COc1ccc2c(c1)c(CC(=O)O)c(C)n2C(=O)c1ccc(Cl)cc1 | inactive |
| Nc1c2c(nc3ccccc13)CCCC2 | inactive |
| CN(C)C(=O)C(CCN1CCC(O)(c2ccc(Cl)cc2)CC1)(c1ccccc1)c1ccccc1 | inactive |
| O=c1[nH]cc(F)c(=O)[nH]1 | 9.44 µM (active) and 2.64 µM (active) |
| CN(C)CCC=C1c2ccccc2C=Cc2ccccc21 | inactive |
| COc1cc2c(c(OC)c1OC)-c1ccc(OC)c(=O)cc1[C@@H](NC(C)=O)CC2 | 42.2 nM (active) and 1 nM (active) |
| Cc1cn([C@H]2C=C[C@@H](CO)O2)c(=O)[nH]c1=O | inactive |
| O=C(C1CCCCC1)N1CC(=O)N2CCc3ccccc3C2C1 (stereo not given) | inactive |
| Cc1cnc(C(=O)NCCc2ccc(S(=O)(=O)NC(=O)NC3CCCCC3)cc2)cn1 | inactive |
| C[C@H]1c2cccc(O)c2C(O)=C2C(=O)[C@]3(O)C(O)=C(C(N)=O)C(=O)[C@@H](N(C)C)[C@@H]3[C@@H](O)[C@@H]21 | inactive |
| O=c1c(O)c(-c2ccc(O)c(O)c2)oc2cc(O)cc(O)c12 | 23.5 µM (active) |
| Clc1ccc(C(c2ccccc2Cl)C(Cl)Cl)cc1 (stereo not given) | 21.1 µM (active) and 18.7 µM (active) |
| COc1ccc(CCN(C)CCCC(C#N)(c2ccc(OC)c(OC)c2)C(C)C)cc1OC (stereo not given) | inactive |
| CN(C)c1nc(N(C)C)nc(N(C)C)n1 | inactive |
| Cc1cc(C(C)(C)C)c(O)c(C)c1CC1=NCCN1 | inactive |
| Cc1ccc(-c2cc(C(F)(F)F)nn2-c2ccc(S(N)(=O)=O)cc2)cc1 | inactive |
| NC12CC3CC(CC(C3)C1)C2 | inactive |
| CCOC(=O)Nc1ccc(NCc2ccc(F)cc2)nc1N | inactive |
